PrP UTR inh: inhibition of PrP 5' UTR reporter expression | cell-based PrP 5' UTR mRNA reporter, plate reader | actives 0.35% (n = 340,000) | inhibition, % (concentration not given with the values) | AID 488862; in the data active means inhibition above about 52%; further: 0 = median of the neutral control wells
PrPC TRFRET: inhibitors of human cell surface prion protein PrPC; inhibition, % at 13.8 µM; AID 720596; TR-FRET read-out; P04156; actives 0.43% (n = 370,000); in the data active means inhibition above about 24%; further: 0% = median of the test wells and 100% = reference compound wells
FadD28 binding: M. tuberculosis FadD28 bisubstrate binding inhibition; FadD28 bisubstrate probe binding, fluorescence polarization; inhibition, % at 12.5 µM; actives 0.22% (n = 360,000); in the data active means inhibition above about 8.5%, passing the limit was not always enough; inconclusive means no clear call, values can overlap the other calls
Vc quorum ag: inducers of Vibrio cholerae quorum light production without autoinducers. V. cholerae BH1578 lux reporter, luminescence, 6 h. activation, % at 18.7 µM. actives 0.16% (n = 350,000). AID 588436; in the data active means activation mostly above about 9.7%, no sharp cut-off; inconclusive means no clear call, values can overlap the other calls; inactive means mostly below about 3.7%
SSB-PriA inh: inhibitors of Klebsiella pneumoniae PriA binding to SSB C-terminal tail | AlphaScreen SSBct-PriA binding, biotinylated peptide | actives 0.6% (n = 430,000) | AID 1272365 | inhibition, % at 33 µM; in the data active means inhibition mostly above about 37%, no sharp cut-off; inactive means mostly below about 20%;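 further: plate controls were negative control peptide for no effect and reference peptide for full effect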
PrP 5UTR single: prion 5' UTR mRNA inhibition, cherry-pick retest; shares compounds with PrP UTR inh; cell-based prion protein 5' UTR reporter, plate reader; inhibition, % at 2.5 µM; actives 48% (n = 1,100); in the data active means inhibition above about 54%; inconclusive means no clear call, values can overlap the other calls
* = called active by the depositor; i = inactive; ? = inconclusive; / = not tested or not shown. Hits are enriched below; roughly 1.4% of the tested compounds scored in any of these assays.

SMILES	PrP UTR inh	PrPC TRFRET	FadD28 binding	Vc quorum ag	SSB-PriA inh	PrP 5UTR single
CSc1nsc2nc(=O)c(/C=C3\C(C)=Nc4ccc(C)cc43)c(N)n12	5.5	-3.7	4.8	i	/	/
O=C(Nc1ccc(F)cc1F)c1cccn1-c1ncc(C(F)(F)F)cc1Cl	-14.2	14.5	-2.5	i	-7.0	/
COc1cc(C(=O)N2CCN(c3cccc(C)c3C)CC2)cc(OC)c1OC	60.3*	19.8	-1.7	-0.2	2.9	74.2*
Cc1ccc([N+](=O)[O-])cc1NC(=S)NC(=O)c1cccnc1	-2.6	-13.9	-2.5	-0.2	-1.8	/
c1ccc(-c2sc3ccccc3c2-c2ccc(OCCN3CCOCC3)cc2)cc1	-10.6	/	-2.6	i	11.2	/
Cc1cc(C)c(S(=O)(=O)Nc2ccc3c4c(cccc24)CC3)c(C)c1	75.5*	16.1	-1.5	-0.2	-5.6	89.1*
COc1ccc(-[n+]2c(C)cc(/C=C3\Sc4ccccc4N3C)cc2C)cc1	65.9*	17.4	-0.3	4.8	/	?
COC(=O)c1ccc(Cn2cc(/C=C\[N+](=O)[O-])c3ccccc32)o1	52.2*	-6.7	0.1	0.2	8.6	-19.6
Cc1cc(C2=NNC(=NC3CC3)SC2)c(C)n1-c1ccccc1F	94.3*	6.7	-2.9	-0.3	18.6	96.2*
Cc1ccc(Nc2nc(-c3c(C)nc4ccccn34)cs2)cc1	59.4*	39.0*	-2.5	-0.3	1.5	82.5*
CC(C(=O)Nc1ccc(F)c(Cl)c1)N1C(=O)c2ccccc2S1(=O)=O (stereo unspecified)	/	/	/	/	-8.0	/
CC1(C(=O)O)CC12c1ccccc1-c1ccccc12 (stereo unspecified)	62.1*	-6.3	-1.9	i	-4.1	-21.5
COc1cc2cc(C(=O)N3CC(COS(C)(=O)=O)c4ccc(O)cc43)[nH]c2c(OC)c1OC (stereo unspecified)	96.5*	/	2.1	-5.6	9.0	97.5*
O=C(NCCn1nc(-c2cccnc2)n(C2CC2)c1=O)Nc1cccs1	/	/	/	/	-5.0	/
CSc1ccc(C2N(c3ccccc3)CCN2c2ccccc2)cc1	/	/	/	/	3.0	/
O=[N+]([O-])c1nn(-c2ccc3c(c2)OCCO3)n(O)c1=Nc1ccccc1	81.3*	-40.6	-0.5	-0.1	21.1	78.4*
CC1CCN(C2=C(NS(=O)(=O)c3ccc(Cl)cc3)C(=O)c3ccccc3C2=O)CC1	-19.5	-15.2	-3.7	i	-12.4	/
CSc1ncccc1C(=O)N1C2C=CCC1CC2 (stereo unspecified)	/	/	/	/	7.0	/
Nc1nc(-c2ccc(NC(=O)c3ccco3)cc2)cs1	66.5*	7.2	-4.2	0.4	2.5	16.5
CCOC(=O)C1=CN(Cc2cccc(I)c2)S(=O)(=O)N(C)C1C (stereo unspecified)	90.0*	-5.9	-2.6	-1.1	-14.6	-11.4
O=C(O)Cc1sc(Nc2ccc(Cl)cc2)nc1-c1cccs1	88.3*	11.8	/	/	3.0	-23.8
C=CCN(c1ccccc1)S(=O)(=O)c1cccc(C(=O)Nc2ccncc2)c1	-18.8	3.2	-6.0	-0.9	2.9	/
COCc1cc(C)nc(OCC(=O)NN=Cc2ccc(O)cc2O)c1C#N	/	/	/	/	-10.4	/
CC(C)(C)C(=O)Nc1cc2nn(-c3ccccc3)nc2cc1Cl	86.4*	5.1	-0.7	0.7	-12.3	72.7*
CC(C)C[C@H](NC(=O)[C@@H]1CCCN1C(=O)[C@@H](N)Cc1ccc(O)cc1)C(=O)NCC(N)=O	84.5*	11.6	-1.3	i	-9.2	-6.9
SMILES	PrP UTR inh	PrPC TRFRET	FadD28 binding	Vc quorum ag	SSB-PriA inh	PrP 5UTR single
COc1ccc(S(=O)(=O)NCC[C@H](O)C2CC2)c(C)c1	/	/	/	/	-3.0	/
CC(C)c1ccc(OCC(=O)NNC(=O)c2cnccn2)cc1	61.7*	-4.5	-2.3	-0.5	-3.6	2.8
CCCCCOc1cccc(C(=O)Nc2nnc(-c3ccnn3C(C)C)o2)c1	/	/	/	/	-5.0	/
Oc1ccccc1/C=N/Nc1nccnc1Cl	27.1	4.7	-2.3	-2.1	/	/
Cc1cc(C)c2sc(N(CCCN(C)C)C(=O)c3ccc(S(=O)(=O)N4CCc5ccccc5C4)cc3)nc2c1	1.8	/	-3.9	-5.9	-10.0	/
CCCCc1ccc(NC(=O)CSc2nc(N)c(NC(=O)c3cccs3)c(=O)[nH]2)cc1	/	/	/	/	-1.0	/
O=C(C1CCCC1)N1CCc2ccc(NS(=O)(=O)Cc3ccccc3)cc21	/	/	/	/	-17.0	/
O=C(NCCOc1cccc(C(F)(F)F)c1)c1ccc([N+](=O)[O-])cc1	/	/	/	/	-2.0	/
c1ccc(-c2cn3nc4c(nc3n2)CCCC4)cc1	67.4*	1.6	-2.4	-5.3	-3.9	37.0
